Experiment [1] deals with Wnt5a (protein binding on small-molecule microarray). In words: Wnt5a binders on small-molecule microarray, primary screen, biophysical, 635/667 nm fluorescence (AID 1142).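 Further: fluorescence read at 667 nm with signal to noise per printed feature.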 The note with it: 635 nm fluorescence, higher = more signal.
Experiment [2] can be described thus: cell viability in Huh7 cells, primary screen, cytotoxicity control for HCV replication inhibitor project, CellTiter-Glo luminescence, basal, 48 h (AID 1143).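 Further: Huh7 hepatoma cells carrying a hepatitis C replication reporter with no stimulus; test concentration not given here.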 The note with it: Huh7 HCV replicon, higher = more signal, called active from +8 up or from −8 down.
Experiment [3] is described as follows: P. aeruginosa biofilm formation inhibitors, primary screen, PAO1 strain, BacTiter-Glo luminescence, LB-PBS (AID 1144). The note with it: 12 h, higher = more signal.
Experiment [4] can be described thus: CREB reporter modulators without forskolin, primary screen, cell-based, PC12, CRE-LacZ reporter, unstimulated (AID 1145). The note with it: no forskolin, luminescence, 4.5 h, higher = more signal, called active from +8 up or from −8 down.
Experiment [5] can be described thus: CREB reporter modulators under forskolin, primary screen, cell-based, PC12, CRE-LacZ reporter, forskolin-stimulated (AID 1146).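 Further: PC12 cells with 6xCRE LacZ reporter stimulated by forskolin 10 µM; beta-galactosidase reporter signal reflecting CREB driven transcription.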 The note with it: luminescence, 4.5 h, higher = more signal, called active from +8 up or from −8 down.
Experiment [6] has as its target Streptavidin (Streptomyces avidinii) (UniProt P22629). In words: streptavidin binders on small-molecule microarray, primary screen, artefact control for SMM compound annotation, biophysical, 635/667 nm fluorescence (AID 1147).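 Further: signal reflects streptavidin binding to arrayed compounds as a control protein.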 The note with it: streptavidin binding, higher = more signal.
Experiment [7] can be described thus: small-molecule binders of probe aInhba, primary screen, biochemical, small-molecule microarray, 635/667 nm fluorescence (AID 1148).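 Further: score merges 667nm spot fluorescence with signal-to-noise for antibody binding to printed compounds.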 The note with it: higher = more signal.
Experiment [8] concerns the target Torsin-1A (Homo sapiens) (UniProt O14656). In words: torsin A binders from cell lysate, primary screen, small-molecule microarray, wild-type, 635/667 nm (AID 1149). The note with it: COS7 hTOR1A-WT lysate, 635 nm fluorescence, higher = more signal.
The target is the same in experiment [9]. In words: small-molecule binders of mutant TOR1A in lysate, primary screen, cell lysate, small-molecule microarray, COS7 lysate, 635/667 nm fluorescence (AID 1150).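 Further: score pools 667 nm emission and signal to noise measuring lysate protein binding.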 The note with it: COS7 hTOR1A mutant lysate, 635 nm fluorescence, higher = more signal.
Experiment [10] deals with Sonic hedgehog protein (Shh). In words: small-molecule binders of Shh protein, primary screen, biochemical, small-molecule microarray, 635/667 nm fluorescence (AID 1151).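 Further: Shh protein binding to compounds spotted on small-molecule microarray slides; score combines spot fluorescence intensity with signal-to-noise across triplicate slides.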 The note with it: small-molecule microarray binding, 635 nm fluorescence; higher = more signal.
Experiment [11] is described as follows: E. coli DRC41 culture turbidity changes, primary screen, E. coli filamentation inducer project, strain DRC41, OD650, 48 h (AID 1152).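 Further: E. coli MC1000 strain DRC41 lacking acrAB efflux pump and sulA.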 The note with it: E. coli DRC41 (acrAB sulA), higher = more signal, called active from +8 up or from −8 down.
Experiment [12] can be described thus: small-molecule binders of probe aLefty1, primary screen, biochemical, small-molecule microarray, 635/667 nm fluorescence (AID 1153).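 Further: score merges spot fluorescence with signal-to-noise ratio from the scanned slide images.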 The note with it: higher = more signal.
Experiment [13] is described as follows: PSAC antagonists in infected red cells, primary screen, cell-based, P. falciparum Indochina, OD700, 1 h (AID 1154). The note with it: P. falciparum Indochina infected RBC osmotic lysis, higher = more signal, called active from +8 up or from −8 down.
Experiment [14] is described as follows: PSAC antagonists in infected red cells, primary screen, cell-based, P. falciparum Indochina, OD700, 2 h (AID 1155).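 Further: lysis reports solute entry through the parasite surface anion channel PSAC; channel blockers reduce lysis of infected cells.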 The note with it: P. falciparum Indochina infected erythrocytes, osmotic lysis OD700; higher = more signal, called active from +8 up or from −8 down.
Experiment [15] in a line: osmotic lysis modulators in infected erythrocytes, primary screen, PSAC antagonist project, cell-based, P. falciparum Indochina, OD700, 3 h (AID 1156). The note with it: higher = more signal, called active from +8 up or from −8 down.
Experiment [16] in a line: PSAC antagonists in infected red cells, primary screen, cell-based, P. falciparum Indochina, OD700, 18 h (AID 1157). The note with it: P. falciparum Indochina infected erythrocytes, osmotic lysis OD700, 18 h; higher = more signal, called active from +8 up or from −8 down.
A short description of experiment [17]: modulators of S6 phosphorylation in cells, primary screen, cell-based, A549, cytoblot, luminescence, serum-stimulated (AID 1158).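 Further: serum-stimulated A549 lung adenocarcinoma cells; signal is phosphorylated S6 detected by cytoblot immunostaining with HRP secondary.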 The note with it: A549 phospho-S6 cytoblot, 5 h, higher = more signal.
Experiment [18] addresses NADPH oxidase 2 (Homo sapiens) (UniProt P04839). Briefly: NOX2-dependent H2O2 signal modulators, primary screen, NOX inhibitor project, cell-based, HEK293-NOX2, PMA-stimulated, Amplex Red fluorescence (AID 1159). Further: test concentration not given here. The note with it: 45 min, higher = more signal, called active from +8 up or from −8 down.
The target of experiment [19] is NADPH oxidase 4 (Homo sapiens) (UniProt Q9NPH5). Briefly: NOX4-dependent H2O2 signal modulators, primary screen, NOX inhibitor project, cell-based, HEK293-NOX4, tetracycline-induced, Amplex Red fluorescence (AID 1160). The note with it: 45 min, higher = more signal, called active from +8 up or from −8 down.
Chain of NADPH oxidase 4 (Homo sapiens) (Q9NPH5 whole entry, looked up): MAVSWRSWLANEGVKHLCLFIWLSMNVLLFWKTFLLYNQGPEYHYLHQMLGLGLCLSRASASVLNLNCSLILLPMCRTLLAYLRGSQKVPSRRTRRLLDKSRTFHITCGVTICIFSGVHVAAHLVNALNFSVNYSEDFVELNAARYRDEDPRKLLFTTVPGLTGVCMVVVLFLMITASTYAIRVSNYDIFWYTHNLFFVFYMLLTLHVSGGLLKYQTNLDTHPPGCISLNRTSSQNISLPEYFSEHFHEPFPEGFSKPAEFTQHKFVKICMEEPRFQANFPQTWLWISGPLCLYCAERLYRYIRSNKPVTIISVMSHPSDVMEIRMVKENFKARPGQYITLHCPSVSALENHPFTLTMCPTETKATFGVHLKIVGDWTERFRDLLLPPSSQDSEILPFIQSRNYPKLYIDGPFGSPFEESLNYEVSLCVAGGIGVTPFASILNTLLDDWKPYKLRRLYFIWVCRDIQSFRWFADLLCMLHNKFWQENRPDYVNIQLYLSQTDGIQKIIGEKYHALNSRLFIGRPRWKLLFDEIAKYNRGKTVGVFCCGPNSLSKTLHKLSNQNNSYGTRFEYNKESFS
Experiment [20] concerns the target NADPH oxidase 5 (Homo sapiens) (UniProt Q96PH1). In words: NOX5-dependent H2O2 signal modulators, primary screen, NOX inhibitor project, cell-based, HEK293-NOX5, Amplex Red fluorescence (AID 1161). The note with it: HEK293-NOX5, ionomycin, 45 min, higher = more signal.

Among the data in PubChem BioAssay are composite z-score and z-score values, retold here.

The source made the active and inactive calls. Unless noted, how the calls were made is not given here.

Chain of Torsin-1A (Homo sapiens) (O14656 whole entry, looked up): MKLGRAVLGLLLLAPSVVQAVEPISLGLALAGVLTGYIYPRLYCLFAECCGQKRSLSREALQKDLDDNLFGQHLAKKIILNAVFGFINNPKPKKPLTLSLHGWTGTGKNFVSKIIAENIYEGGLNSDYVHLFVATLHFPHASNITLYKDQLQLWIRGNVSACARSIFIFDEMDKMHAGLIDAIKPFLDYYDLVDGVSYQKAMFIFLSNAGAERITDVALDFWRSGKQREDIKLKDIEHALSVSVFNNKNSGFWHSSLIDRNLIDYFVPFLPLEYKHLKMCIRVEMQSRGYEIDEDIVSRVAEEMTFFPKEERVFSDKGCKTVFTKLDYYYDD
Chain of NADPH oxidase 2 (Homo sapiens) (P04839 whole entry, looked up): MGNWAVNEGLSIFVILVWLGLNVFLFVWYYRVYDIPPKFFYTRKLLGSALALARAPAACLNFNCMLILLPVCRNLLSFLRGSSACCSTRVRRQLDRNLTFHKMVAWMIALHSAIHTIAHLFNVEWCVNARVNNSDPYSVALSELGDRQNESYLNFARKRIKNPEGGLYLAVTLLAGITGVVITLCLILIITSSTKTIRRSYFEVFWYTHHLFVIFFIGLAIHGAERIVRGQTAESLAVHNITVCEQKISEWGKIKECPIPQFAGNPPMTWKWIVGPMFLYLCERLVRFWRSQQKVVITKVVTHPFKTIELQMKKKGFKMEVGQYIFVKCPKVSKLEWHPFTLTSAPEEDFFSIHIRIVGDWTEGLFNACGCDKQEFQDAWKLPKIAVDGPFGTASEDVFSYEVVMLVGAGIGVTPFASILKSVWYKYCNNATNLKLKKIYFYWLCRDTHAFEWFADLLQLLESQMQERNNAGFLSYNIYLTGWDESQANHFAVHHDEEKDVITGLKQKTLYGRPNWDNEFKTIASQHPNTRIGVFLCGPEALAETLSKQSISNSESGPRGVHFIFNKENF
Chain of Streptavidin (Streptomyces avidinii) (P22629 whole entry, looked up): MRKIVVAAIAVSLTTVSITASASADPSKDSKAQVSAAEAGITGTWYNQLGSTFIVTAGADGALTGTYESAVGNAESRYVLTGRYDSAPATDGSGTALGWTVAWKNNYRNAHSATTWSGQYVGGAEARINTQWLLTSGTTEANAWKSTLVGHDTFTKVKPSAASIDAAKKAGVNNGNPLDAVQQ
Chain of NADPH oxidase 5 (Homo sapiens) (Q96PH1 whole entry, looked up): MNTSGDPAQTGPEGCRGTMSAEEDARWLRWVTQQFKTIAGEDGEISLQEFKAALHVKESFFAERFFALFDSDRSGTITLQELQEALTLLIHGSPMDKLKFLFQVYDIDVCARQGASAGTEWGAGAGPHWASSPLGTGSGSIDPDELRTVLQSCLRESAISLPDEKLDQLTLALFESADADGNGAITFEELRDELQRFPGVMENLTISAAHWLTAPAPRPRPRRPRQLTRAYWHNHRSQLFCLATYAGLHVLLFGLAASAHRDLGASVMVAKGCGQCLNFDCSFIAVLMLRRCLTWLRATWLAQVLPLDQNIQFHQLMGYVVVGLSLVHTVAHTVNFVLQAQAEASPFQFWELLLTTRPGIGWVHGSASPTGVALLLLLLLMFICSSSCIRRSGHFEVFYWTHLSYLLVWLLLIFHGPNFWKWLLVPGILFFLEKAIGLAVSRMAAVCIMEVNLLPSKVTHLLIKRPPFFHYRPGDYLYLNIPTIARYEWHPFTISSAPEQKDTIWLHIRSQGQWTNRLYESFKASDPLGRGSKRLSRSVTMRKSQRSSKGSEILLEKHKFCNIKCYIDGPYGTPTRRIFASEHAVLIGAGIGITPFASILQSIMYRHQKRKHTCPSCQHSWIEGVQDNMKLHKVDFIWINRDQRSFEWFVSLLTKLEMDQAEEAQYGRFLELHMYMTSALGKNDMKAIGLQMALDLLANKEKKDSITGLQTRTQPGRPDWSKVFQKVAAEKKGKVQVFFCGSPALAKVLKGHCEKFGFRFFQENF

In the case of `COCCCNC(=O)[C@]1(CCC(=O)OC(C)(C)C)N=C(c2ccc(OCCCO)cc2)O[C@@H]1c1ccccc1N=[N+]=[N-]`, the composite z-score in experiment [1] is 0.951; in experiment [6], 1.45; in [7], 0.283; in the experiment with Torsin-1A (Homo sapiens) [8], 1.54; with Torsin-1A (Homo sapiens) [9] it was 1.1; in experiment [10], -0.2. This molecule had a composite z-score in experiment [12] of 0.483. The z-score is -1.41 (inactive) in [2]; -1.67 (inactive) in [3]; -0.482 (inactive) in experiment [4]; -0.478 (inactive) in [5]; 0.734 (inactive) in experiment [11]; 32.7 (active) in experiment [13]. Besides, the z-score in [14] is 29.9 (active); in [15], 4.05 (inactive); in experiment [16], 7.68 (inactive); in experiment [17] it was 0.0838; in experiment [18], -2.44 (inactive); in experiment [19] it was 1.59 (inactive). The same molecule registered a z-score in [20] of -2.19.

`CC(C)(C)N1CC=CC23O[C@@H]4C=CCCOC(=O)C4[C@H]2C(=O)N(CCCCCO)[C@@H]3C1=O` (stereo not given in full): the composite z-score is 0.37 in [1]; -0.102 in experiment [6]; 0.214 in experiment [7]; 1.11 with Torsin-1A (Homo sapiens) [8]; 0.879 with Torsin-1A (Homo sapiens) [9]; 0.992 in experiment [10]. In experiment [12], this molecule yielded a composite z-score of 0.0919. The z-score was -0.128 (inactive) in experiment [2]; -0.174 (inactive) in experiment [3]; 0.333 (inactive) in experiment [4]; -0.329 (inactive) in experiment [5]; 0.499 (inactive) in experiment [11]; 1.03 (inactive) in experiment [13]. The z-score in experiment [14] is 0.396 (inactive); in [15], 1.98 (inactive); in [16], 0.159 (inactive); in experiment [17], -0.186; in [18], 1.26 (inactive); in experiment [19], 0.385 (inactive). Also, in [20], the z-score is 1.75.

Consider `CN(C)CCCNC(=O)[C@@H]1c2ccccc2C(=O)N(Cc2cc(F)cc(C(F)(F)F)c2)[C@H]1c1ccc(CO)cc1`, for which the composite z-score in [1] was 0.095; in experiment [6] it was -0.621; in experiment [7], -0.0849; with Torsin-1A (Homo sapiens) [8], 0.65; with Torsin-1A (Homo sapiens) [9], -0.348; in experiment [10], 0.388. Besides, the composite z-score in experiment [12] was -0.0818. In addition, the z-score in experiment [2] is -1.77 (inactive); in experiment [3], -0.101 (inactive); in [4], 0.351 (inactive); in experiment [5], 0.159 (inactive); in experiment [11], -0.72 (inactive); in experiment [13], 1.88 (inactive). The z-score is 0.382 (inactive) in experiment [14]; 2.38 (inactive) in [15]; 0.745 (inactive) in experiment [16]; 0.269 in experiment [17]; 0.547 (inactive) in experiment [18]; -0.0177 (inactive) in experiment [19]. In addition, in [20], the z-score is -2.19.

In the case of `COc1ccccc1CN1C(=O)c2ccccc2[C@@H](C(=O)NCC(F)(F)F)[C@@H]1c1ccc(CO)cc1`, the composite z-score in experiment [1] was found to be 0.324; in experiment [6] it was 0.299; in [7], 0.16; with Torsin-1A (Homo sapiens) [8] it was 0.156; with Torsin-1A (Homo sapiens) [9] it was 0.336; in experiment [10], 1.92. For the same molecule, the composite z-score in [12] is -0.242. Also, the z-score in [2] is -1.92 (inactive); in experiment [3], -1.6 (inactive); in experiment [4] it was 0.504 (inactive); in experiment [5] it was -1.28 (inactive); in [11], 1.22 (inactive); in experiment [13], 2.54 (inactive). The z-score in experiment [14] is 0.346 (inactive); in experiment [15], -0.114 (inactive); in experiment [16], 0.547 (inactive); in experiment [17] it was -0.189; in experiment [18] it was 0.629 (inactive); in experiment [19], 0.732 (inactive). In addition, the z-score in experiment [20] was -0.0947.
